We go through 17 compounds from PubChem BioAssay (Tox21).

Molecules are shown by their SMILES. Values without a mark were called inactive. Records with an inconclusive call do not appear. Calls of active or inactive are those of the source. Calls come from the whole dose curve; as a rule, active = well fitted curve in the direction sought with a large enough effect in the repeat runs; inconclusive = weak or mixed curves; inactive = no such curve, though single readings can be large; an effect the other way counts as inactive or inconclusive.

Experiment [1] is described as follows: Human pregnane X receptor (PXR) small molecule agonists, qHTS cell viability counter screen (AID 1346977). Note: nearly all actives have a fitted effect of over 50% in size. An outline of the steps: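 Same-well viability read: CellTiter-Fluor added after 23 hr compound exposure, fluorescence measured 1 hr later. Cells were PXR-Luc HepG2 seeded at 2,000/well in 5% charcoal-stripped FBS medium, rested 5 hr before dosing at 37 C.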
(In general: qHTS replaces the single test concentration by a dilution series.)

The nature of experiment [2]: Caspase-3/7 induction in HepG2 cells by small molecules, qHTS assay (AID 1346978). Note: nearly all actives have a fitted effect of over 15% in size. Put shortly:
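Caspase-3/7 induction was measured by Caspase-Glo 3/7 luminescence (30 min, room temperature) after a 17 hr compound exposure of wild-type HepG2 cells seeded at 2,000 per well and pre-incubated 5 hr.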

A short description of experiment [3]: Caspase-3/7 induction in CHO-K1 cells by small molecules, qHTS cell viability counter screen (AID 1346979). Note: nearly all actives have a fitted effect of over 35% in size. Put shortly:
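Cytotoxicity counter screen: CellTiter-Fluor added to compound-treated wild-type CHO-K1 cells at 16 h (37C, 5% CO2), fluorescence measured 1 h later; same wells as caspase-3/7 measurement.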

Experiment [4] is described as follows: Caspase-3/7 induction in CHO-K1 cells by small molecules, qHTS assay (AID 1346980). Note: nearly all actives have a fitted effect of over 15% in size. Put shortly:
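Luminescent Caspase-Glo 3/7 read (30min, room temperature) quantified apoptosis induction. Cells were wild-type CHO-K1, treated with compound for 17hr at 37 C and 5% CO2.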

Experiment [5] can be described thus: Caspase-3/7 induction in HepG2 cells by small molecules, qHTS cell viability counter screen (AID 1346981). Note: series mostly up to about 92 µM; nearly all actives have a fitted effect of over 30% in size. An outline of the steps:
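Counter screen for cytotoxicity: HepG2 exposed 16 hr to compounds, then CellTiter-Fluor viability signal (fluorescence, 1 hr reagent incubation).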

Experiment [6] has as its target Cytochrome P450 2D6 (Homo sapiens) (UniProt P10635). Put plainly: Cytochrome P450 Family 2 Subfamily D Member 6 (CYP2D6) small molecule antagonists: luciferase reporter qHTS assay (AID 1671196). Note: nearly all actives have a fitted effect of over 50% in size. Note: potency is the fitted concentration of half-maximal effect. Put shortly:
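Inhibition of CYP2D6 was gauged by loss of luminescence, since light produced tracks the luciferin generated from a proluciferin substrate. A 10 min room-temperature preincubation preceded 1 h NADPH-supported turnover.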
For orientation: Reporter assays use an easily measured gene product as a stand-in for the process of interest.

The target in experiment [7] is Cytochrome P450 2C19 (Homo sapiens) (UniProt P33261). The experiment can be described thus: Cytochrome P450 Family 2 Subfamily C Member 19 (CYP2C19) small molecule antagonists: luciferase reporter qHTS assay (AID 1671197). Note: nearly all actives have a fitted effect of over 65% in size. Note: potency is the fitted concentration of half-maximal effect. Put shortly: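 Relative luminescence units recorded 20 min after the detection reagent stopped a 1 h, 37C CYP2C19 reaction on proluciferin substrate, which was started by NADPH regeneration following 10 min room-temperature compound preincubation; ketoconazole positive control.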

Experiment [8] concerns the target Cytochrome P450 2C9 (Homo sapiens) (UniProt P11712). The experiment can be described thus: Cytochrome P450 Family 2 Subfamily C Member 9 (CYP2C9) small molecule antagonists: luciferase reporter qHTS assay (AID 1671198). Note: nearly all actives have a fitted effect of over 50% in size. Note: potency is the fitted concentration of half-maximal effect. An outline of the steps:
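Enzyme-substrate mix preincubated with compound 10 min at room temperature; reaction started with NADPH regeneration solution, 1 h 37C. Luminescent luciferin product read after 20 min detection reagent.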

In experiment [9] the target is Voltage-gated inwardly rectifying potassium channel KCNH2 (Homo sapiens) (UniProt Q12809). The experiment can be described thus: Human Ether-a-go-go-Related Gene (hERG) channel small molecule antagonists: fluorescence cell-based qHTS assay (AID 1671200). Note: series mostly up to about 77 µM; nearly all actives have a fitted effect of over 50% in size. Put shortly: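 Thallium flux as potassium surrogate: FluxOR II dye loaded 1 h at room temperature into hERG-expressing U2OS cells, then stimulus buffer added after 10 min. Kinetic 480 nm excitation/540 nm emission read, 2 min.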
In general terms: Block of hERG is tested as a sign of cardiac risk.

The target in experiment [10] is Cytochrome P450 3A4 (Homo sapiens) (UniProt P08684). Put plainly: Cytochrome P450 Family 3 Subfamily A Member 4 (CYP3A4) small molecule antagonists: luciferase reporter qHTS assay (AID 1671201). Note: nearly all actives have a fitted effect of over 50% in size. Note: potency is the fitted concentration of half-maximal effect. Put shortly: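 Recombinant human CYP3A4 converts a proluciferin substrate to luciferin over 1 h at room temperature after NADPH regeneration solution is added (compound preincubated 10 min); detection reagent stops reaction, luminescence read 20 min later as relative units.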

Experiment [11] deals with Nuclear receptor subfamily 1 group I member 2 (Homo sapiens) (UniProt O75469). Put plainly: Human pregnane X receptor (PXR) small molecule agonists, qHTS assay (AID 1346982). Note: nearly all actives have a fitted effect of over 35% in size. Note: potency is the fitted concentration of half-maximal effect. An outline of the steps:
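Luminescence (ONE-Glo, 30 min RT) after 24 hr compound exposure of PXR-Luc HepG2 cells; cells rested 5 hr post-plating in 5% charcoal-stripped FBS medium.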

Experiment [12] addresses Cytochrome P450 1A2 (Homo sapiens) (UniProt P05177). Put plainly: Cytochrome P450 Family 1 Subfamily A Member 2 (CYP1A2) small molecule antagonists: luciferase reporter qHTS assay (AID 1671199). An outline of the steps: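 Signal from luciferin formed by CYP1A2 from a proluciferin substrate is read as luminescence, expressed in relative luminescence units. Compounds sit with enzyme 10 min, NADPH-driven reaction runs 1 h, all at room temperature.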

For experiment [13], the target named is Nuclear receptor subfamily 1 group I member 2 (Rattus norvegicus) (UniProt Q9R1A7). The experiment can be described thus: Rat pregnane X receptor (rPXR) activation by small molecules, qHTS assay (AID 1346983). Note: nearly all actives have a fitted effect of over 20% in size. To be noted: rPXR luciferase reporter cells, One-Glo luminescence, 24 h; hits give high values. Put shortly: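 Luminescent readout (One-Glo luciferase, 30 min room temperature) followed 24 hr compound treatment at 37 C of rPXR cells plated 2,000 per well and preincubated 5hr; qHTS format with compounds delivered in DMSO.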

Experiment [14] deals with Nuclear receptor subfamily 1 group I member 2 (Homo sapiens) (UniProt O75469). Put plainly: Human pregnane X receptor (PXR) activation by small molecules, qHTS assay (AID 1346985). Note: nearly all actives have a fitted effect of over 40% in size. An outline of the steps: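 DPX-2 cells (HepG2 co-transfected with a PXR response element and a CYP3A4-promoter luciferase construct) were seeded at 2,000 per well, rested 5 hr at 37C, then exposed to DMSO-dissolved compounds for 24 hr. Activation was read as luciferase luminescence.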
% is set by controls: 0 for no effect and ±100 for the full control effect.

Sequence of Voltage-gated inwardly rectifying potassium channel KCNH2 (Homo sapiens) (Q12809 whole entry, looked up): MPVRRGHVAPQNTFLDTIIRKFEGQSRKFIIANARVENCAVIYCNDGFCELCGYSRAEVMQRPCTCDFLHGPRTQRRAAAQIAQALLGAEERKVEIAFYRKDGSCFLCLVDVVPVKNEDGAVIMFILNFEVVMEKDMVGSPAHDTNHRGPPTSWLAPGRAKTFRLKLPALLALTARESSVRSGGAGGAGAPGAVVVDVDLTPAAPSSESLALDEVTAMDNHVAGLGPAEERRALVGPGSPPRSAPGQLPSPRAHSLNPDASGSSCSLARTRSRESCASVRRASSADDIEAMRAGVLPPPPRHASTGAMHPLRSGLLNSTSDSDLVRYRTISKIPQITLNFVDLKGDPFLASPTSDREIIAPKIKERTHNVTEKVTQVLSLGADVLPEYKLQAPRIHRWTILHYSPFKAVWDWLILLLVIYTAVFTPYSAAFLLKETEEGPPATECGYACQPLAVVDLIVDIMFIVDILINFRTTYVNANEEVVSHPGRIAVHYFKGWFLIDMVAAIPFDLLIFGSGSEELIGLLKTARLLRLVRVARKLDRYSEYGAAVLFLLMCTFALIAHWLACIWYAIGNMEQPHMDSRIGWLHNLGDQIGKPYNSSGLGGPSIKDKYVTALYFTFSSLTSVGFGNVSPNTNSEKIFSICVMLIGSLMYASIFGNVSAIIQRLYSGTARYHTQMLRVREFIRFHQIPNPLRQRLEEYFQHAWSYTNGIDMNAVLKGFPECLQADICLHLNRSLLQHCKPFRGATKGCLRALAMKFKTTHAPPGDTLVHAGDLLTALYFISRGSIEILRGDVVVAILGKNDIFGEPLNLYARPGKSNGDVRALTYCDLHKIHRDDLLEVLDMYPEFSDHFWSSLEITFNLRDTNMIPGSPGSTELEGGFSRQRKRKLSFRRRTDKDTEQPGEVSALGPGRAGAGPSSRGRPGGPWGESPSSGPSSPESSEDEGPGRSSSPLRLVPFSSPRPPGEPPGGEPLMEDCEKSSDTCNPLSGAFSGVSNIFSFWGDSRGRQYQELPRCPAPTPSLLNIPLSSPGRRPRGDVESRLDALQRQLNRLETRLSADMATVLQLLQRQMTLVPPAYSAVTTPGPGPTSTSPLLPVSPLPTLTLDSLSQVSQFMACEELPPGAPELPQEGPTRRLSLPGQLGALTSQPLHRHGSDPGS
Sequence of Cytochrome P450 2C9 (Homo sapiens) (P11712 whole entry, looked up): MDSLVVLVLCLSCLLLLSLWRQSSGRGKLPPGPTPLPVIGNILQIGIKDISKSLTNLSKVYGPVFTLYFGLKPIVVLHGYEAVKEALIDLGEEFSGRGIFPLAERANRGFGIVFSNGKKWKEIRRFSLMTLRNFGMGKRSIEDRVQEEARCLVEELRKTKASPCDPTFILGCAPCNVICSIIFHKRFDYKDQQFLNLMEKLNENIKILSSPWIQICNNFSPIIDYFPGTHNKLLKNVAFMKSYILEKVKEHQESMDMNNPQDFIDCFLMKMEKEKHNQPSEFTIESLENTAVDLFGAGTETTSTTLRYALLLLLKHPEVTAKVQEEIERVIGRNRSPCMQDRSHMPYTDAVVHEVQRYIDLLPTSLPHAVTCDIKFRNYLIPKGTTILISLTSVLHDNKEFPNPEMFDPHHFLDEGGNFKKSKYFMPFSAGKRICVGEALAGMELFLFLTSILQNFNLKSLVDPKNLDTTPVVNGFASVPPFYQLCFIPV
Sequence of Cytochrome P450 1A2 (Homo sapiens) (P05177 whole entry, looked up): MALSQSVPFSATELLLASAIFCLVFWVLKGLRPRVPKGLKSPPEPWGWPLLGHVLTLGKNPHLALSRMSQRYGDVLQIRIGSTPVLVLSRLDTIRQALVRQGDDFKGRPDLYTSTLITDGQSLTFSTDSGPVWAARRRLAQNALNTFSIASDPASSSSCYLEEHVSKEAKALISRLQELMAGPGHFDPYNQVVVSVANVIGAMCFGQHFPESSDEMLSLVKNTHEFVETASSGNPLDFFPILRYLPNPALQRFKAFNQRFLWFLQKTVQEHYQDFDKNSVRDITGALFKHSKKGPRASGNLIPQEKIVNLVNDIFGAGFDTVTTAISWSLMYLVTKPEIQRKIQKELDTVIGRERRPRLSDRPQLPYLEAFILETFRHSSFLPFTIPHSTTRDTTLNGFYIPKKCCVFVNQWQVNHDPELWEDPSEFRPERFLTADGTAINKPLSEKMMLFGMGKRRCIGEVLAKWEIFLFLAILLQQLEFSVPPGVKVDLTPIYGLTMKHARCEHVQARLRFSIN
Sequence of Cytochrome P450 2D6 (Homo sapiens) (P10635 whole entry, looked up): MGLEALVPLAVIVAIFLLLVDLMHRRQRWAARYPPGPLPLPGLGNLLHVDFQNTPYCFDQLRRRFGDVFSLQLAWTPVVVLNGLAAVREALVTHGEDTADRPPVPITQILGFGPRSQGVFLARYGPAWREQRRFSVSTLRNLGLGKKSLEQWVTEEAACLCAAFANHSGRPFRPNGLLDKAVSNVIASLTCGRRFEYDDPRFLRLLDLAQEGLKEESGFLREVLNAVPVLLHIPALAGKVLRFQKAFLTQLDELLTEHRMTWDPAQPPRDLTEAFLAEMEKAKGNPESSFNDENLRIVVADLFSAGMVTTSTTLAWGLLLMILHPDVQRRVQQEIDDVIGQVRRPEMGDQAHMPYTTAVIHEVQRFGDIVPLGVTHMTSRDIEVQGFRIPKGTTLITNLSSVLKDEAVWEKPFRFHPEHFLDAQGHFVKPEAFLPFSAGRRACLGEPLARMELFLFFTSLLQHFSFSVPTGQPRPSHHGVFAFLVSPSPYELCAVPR
Sequence of Cytochrome P450 2C19 (Homo sapiens) (P33261 whole entry, looked up): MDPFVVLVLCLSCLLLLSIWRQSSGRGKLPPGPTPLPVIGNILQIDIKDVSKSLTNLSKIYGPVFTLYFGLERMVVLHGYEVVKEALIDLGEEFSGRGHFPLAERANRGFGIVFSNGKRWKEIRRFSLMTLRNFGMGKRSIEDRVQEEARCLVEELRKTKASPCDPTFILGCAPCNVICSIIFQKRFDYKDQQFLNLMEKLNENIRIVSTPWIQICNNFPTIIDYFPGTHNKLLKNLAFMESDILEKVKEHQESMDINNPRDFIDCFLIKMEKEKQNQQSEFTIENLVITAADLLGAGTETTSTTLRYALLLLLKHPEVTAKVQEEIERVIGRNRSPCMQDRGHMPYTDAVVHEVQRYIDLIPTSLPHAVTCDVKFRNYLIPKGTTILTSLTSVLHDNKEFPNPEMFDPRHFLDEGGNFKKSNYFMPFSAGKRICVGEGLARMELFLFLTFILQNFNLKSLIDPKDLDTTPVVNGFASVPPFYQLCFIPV
Sequence of Cytochrome P450 3A4 (Homo sapiens) (P08684 whole entry, looked up): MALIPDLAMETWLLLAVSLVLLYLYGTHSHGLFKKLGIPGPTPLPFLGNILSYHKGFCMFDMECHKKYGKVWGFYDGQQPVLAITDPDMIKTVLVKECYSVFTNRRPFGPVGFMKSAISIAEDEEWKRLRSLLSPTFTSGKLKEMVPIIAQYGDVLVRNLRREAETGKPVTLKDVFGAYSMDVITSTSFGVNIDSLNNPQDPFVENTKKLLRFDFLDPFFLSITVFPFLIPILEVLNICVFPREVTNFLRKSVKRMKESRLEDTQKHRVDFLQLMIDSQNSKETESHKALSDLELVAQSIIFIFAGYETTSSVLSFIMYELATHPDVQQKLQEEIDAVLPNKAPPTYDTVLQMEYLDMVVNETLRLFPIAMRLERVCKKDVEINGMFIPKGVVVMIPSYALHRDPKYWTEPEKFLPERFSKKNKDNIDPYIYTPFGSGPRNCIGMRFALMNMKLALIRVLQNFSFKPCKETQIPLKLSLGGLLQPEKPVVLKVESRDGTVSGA
Sequence of Nuclear receptor subfamily 1 group I member 2 (Homo sapiens) (O75469 whole entry, looked up): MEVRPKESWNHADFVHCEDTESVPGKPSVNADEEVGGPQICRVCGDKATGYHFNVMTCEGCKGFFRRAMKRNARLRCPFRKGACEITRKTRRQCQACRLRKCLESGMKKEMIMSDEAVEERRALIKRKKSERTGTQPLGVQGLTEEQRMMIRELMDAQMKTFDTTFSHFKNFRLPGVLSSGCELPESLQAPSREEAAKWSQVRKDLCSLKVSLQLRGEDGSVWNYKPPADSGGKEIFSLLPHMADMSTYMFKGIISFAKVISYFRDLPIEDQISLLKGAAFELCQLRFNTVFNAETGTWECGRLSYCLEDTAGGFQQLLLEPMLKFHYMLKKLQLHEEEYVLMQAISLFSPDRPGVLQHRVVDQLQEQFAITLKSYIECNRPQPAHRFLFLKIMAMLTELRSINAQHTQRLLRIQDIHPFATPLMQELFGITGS
Sequence of Nuclear receptor subfamily 1 group I member 2 (Rattus norvegicus) (Q9R1A7 whole entry, looked up): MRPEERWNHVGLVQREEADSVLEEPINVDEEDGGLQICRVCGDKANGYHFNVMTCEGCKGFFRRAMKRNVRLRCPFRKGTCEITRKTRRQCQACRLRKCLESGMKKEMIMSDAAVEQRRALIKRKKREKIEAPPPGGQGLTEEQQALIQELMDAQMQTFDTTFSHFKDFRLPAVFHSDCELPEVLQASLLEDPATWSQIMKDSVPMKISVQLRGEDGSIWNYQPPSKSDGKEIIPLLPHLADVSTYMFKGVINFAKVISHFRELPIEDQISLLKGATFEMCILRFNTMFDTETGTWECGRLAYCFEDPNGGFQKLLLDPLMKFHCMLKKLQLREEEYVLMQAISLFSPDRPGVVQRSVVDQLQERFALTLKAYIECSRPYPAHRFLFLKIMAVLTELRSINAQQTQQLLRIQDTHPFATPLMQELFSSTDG

As for `C[Si](C)(C)C`, the Potency entry in experiment [1], in [2], in [3], in [5], in experiment [6] and in [7] was “inactive” throughout. The Potency result in experiment [8], in experiment [9] and in experiment [10] was “inactive” throughout. The call in experiment [4] was inactive.

With `CC(C)CCCC(C)(C)O`, the Potency entry in experiment [1], in experiment [2], in experiment [3], in experiment [11], in experiment [6] and in [7] was “inactive” throughout. Moreover, the Potency result in experiment [8], in experiment [12], in experiment [9] and in experiment [10] was “inactive” each time. Besides, the compound was called inactive in experiment [4].

As to `CC(=O)/C=C/C1C(C)=CCC(C)C1(C)C` (stereo unspecified), the Potency entry in experiment [1], in [2], in [3], in [5], in experiment [6] and in experiment [9] was “inactive” in each case. The compound was called inactive in [4]. Moreover, the results for the Potency in [11], in [7] and in experiment [10] were 19.3 µM (active), 10 µM (active) and 25.2 µM (active), respectively.

As to `CCCOC(OCCC)OCCC`, the Potency result in experiment [1], in experiment [3], in [5], in experiment [11], in experiment [6] and in [7] was “inactive” each time. For the same compound, the Potency result in experiment [8], in experiment [12], in [9] and in [10] was “inactive” in each case. Moreover, the result in [4] was inactive.

Take `NC(CO)C(=O)NNCc1ccc(O)c(O)c1O` (stereo unspecified): the Potency entry in [1], in experiment [2], in experiment [3], in [5], in experiment [14] and in experiment [12] was “inactive” in each case. For the same compound, the Potency entry in experiment [9] is “inactive”. Also, the max activation in [13] is -1.3%.

For `O=C(OCC1(COC(=O)c2cccnc2)CCCC(COC(=O)c2cccnc2)(COC(=O)c2cccnc2)C1O)c1cccnc1`, the Potency entry in [1], in [2], in experiment [3], in experiment [5], in [11] and in experiment [12] was “inactive” in each case. Besides, the Potency entry in experiment [9] is “inactive”. Besides, the Potency in experiment [7] is 38.9 µM (active); in experiment [8], 12.3 µM (active).

Take `O=S(=O)(O)c1ccc2cc(O)c(S(=O)(=O)O)cc2c1`: the Potency entry in experiment [1], in experiment [2], in experiment [3], in [5], in experiment [11] and in experiment [7] was “inactive” throughout. Further, the Potency entry in [12], in [9] and in [10] was “inactive” in each case. Besides, the compound was called inactive in [4].

With `CCn1ccc(NS(=O)(=O)c2ccc(N)cc2)nc1=O`, the Potency entry in experiment [1], in experiment [3], in [5], in experiment [11], in experiment [6] and in [7] was “inactive” in each case. Besides, the Potency entry in experiment [12], in experiment [9] and in [10] was “inactive” throughout. Besides, the compound was classed as inactive in experiment [4].

Regarding `CC(C)N(c1ccccc1)C(C)C`, the Potency result in [1], in experiment [3], in experiment [5], in experiment [11], in experiment [6] and in experiment [7] was “inactive” in each case. The Potency result in experiment [8], in experiment [12], in experiment [9] and in experiment [10] was “inactive” throughout. Moreover, the compound was classed as inactive in experiment [4].

Regarding `On1nnc2ccccc21`, the Potency entry in experiment [1], in [2], in [3], in experiment [5], in [11] and in [7] was “inactive” each time. Further, the Potency result in experiment [8], in [9] and in experiment [10] was “inactive” each time. Moreover, the result in [4] was inactive. For the same compound, the Potency in experiment [6] was 35.6 µM (active).

On to `CCOC(=O)c1ncn2c1CN(C)C(=O)c1cc(F)ccc1-2`, for which the Potency entry in experiment [1], in experiment [2], in [3], in experiment [5], in experiment [11] and in experiment [6] was “inactive” in each case. In addition, the Potency entry in [7], in [12], in experiment [9] and in experiment [10] was “inactive” each time. Also, the result in [4] was inactive.

In the case of `C=C1CC/C=C(\C)CC[C@@H]2[C@@H]1CC2(C)C`, the Potency result in experiment [1], in experiment [2], in experiment [3], in [5], in experiment [11] and in experiment [6] was “inactive” in each case. Moreover, the Potency result in [7], in experiment [12], in [9] and in experiment [10] was “inactive” in each case. For the same compound, the compound was called inactive in experiment [4].

`C=C(C)C(=O)OCc1ccccc1`: the Potency result in [1], in [2], in experiment [3], in experiment [5], in experiment [11] and in experiment [6] was “inactive” in each case. Besides, the Potency result in [8], in experiment [9] and in experiment [10] was “inactive” in each case. In addition, the compound was called inactive in experiment [4].

Take `CCCC(=O)C(C)=O`: the Potency result in experiment [1], in [3], in experiment [11], in [6], in experiment [12] and in [9] was “inactive” in each case. In experiment [4], the compound was classed as inactive.

For `CCCCCOC(=O)CCC`, the Potency result in experiment [1], in [2], in experiment [3], in experiment [11], in [6] and in experiment [7] was “inactive” each time. In addition, the Potency entry in experiment [8], in experiment [12], in [9] and in [10] was “inactive” each time. Also, in experiment [4], the compound was classed as inactive.

In the case of `CC1=CCC(C(C)C)=CC1`, the Potency result in experiment [1], in [2], in experiment [3], in [5], in [11] and in experiment [6] was “inactive” throughout. Also, the Potency result in [7], in experiment [12], in [9] and in experiment [10] was “inactive” throughout.

As for `CC(C)(C)c1nnc(NS(=O)(=O)c2ccc(N)cc2)s1`, the Potency entry in [1], in experiment [2], in experiment [3], in experiment [5], in experiment [11] and in experiment [7] was “inactive” each time. The Potency entry in experiment [12], in experiment [9] and in [10] was “inactive” in each case. Further, the compound was called inactive in experiment [4].
